Measurements from PubChem BioAssay AID1159580 (chemical genetic matrix, 2015).
Several values for one entry are separate records, joined by “and”; a condition that tells them apart may be missing. Equal entries are not always repeated. In all, about 5,500 compounds went through this assay and about 2,000 (36%) were called active. About 18% were inconclusive and are not listed. No stated cut-off is given here; in the data, active means normalized growth mostly below about 0.91 (no sharp cut-off); inconclusive means no clear call, values can overlap the other calls; inactive means mostly above about 0.92. Some of the results follow.

Test: chemical genetic growth profiling, strain panel (AID 1159580);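 further: tested at 20 µM; growth read once vehicle control cultures reached saturation at 30 °C; 1 = growth at the plate median or of vehicle wells; lower values mean less growth of the strain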
Conditions: growth OD

Measured: normalized growth

NC/C=C/C(=O)O
inactive: S. cerevisiae deletion strains, locus YJR043C, strain POL32, hits give low values 1.04 | S. cerevisiae deletion strains, locus YJR075W, strain HOC1, hits give low values 1.01 | S. cerevisiae deletion strains, locus YKL009W, strain mrt4, hits give low values 1.03 | S. cerevisiae deletion strains, locus YKL068W, hits give low values 1.01 | S. cerevisiae deletion strains, locus YKL085W, strain MDH1 (second series), hits give low values 1.01 | S. cerevisiae deletion strains, locus YKL085W, strain MDH1, hits give low values 1.01 | S. cerevisiae deletion strains, locus YKL160W, strain elf1, hits give low values 0.981 | S. cerevisiae deletion strains, locus YKL190W, strain CNB1, hits give low values 1.02 | S. cerevisiae deletion strains, locus YKR001C, strain vps1, hits give low values 1.02 | S. cerevisiae deletion strains, locus YKR026C, strain gcn3, hits give low values 0.987 | S. cerevisiae deletion strains, locus YKR091W, strain srl3, hits give low values 1.01 | S. cerevisiae deletion strains, locus YLL001W, strain dnm1, hits give low values 1 | S. cerevisiae deletion strains, locus YLL026W, hits give low values 1 | S. cerevisiae deletion strains, locus YLL041C, strain sdh2, hits give low values 1.01 | S. cerevisiae deletion strains, locus YLR027C, strain aat2, hits give low values 1.01 | S. cerevisiae deletion strains, locus YLR039C, strain RIC1, hits give low values 1.07 | S. cerevisiae deletion strains, locus YLR058C, strain SHM2, hits give low values 1.02 | S. cerevisiae deletion strains, locus YLR102C, strain apc9, hits give low values 1.01 | S. cerevisiae deletion strains, locus YLR221C, strain rsa3, hits give low values 0.999 | S. cerevisiae deletion strains, locus YLR258W, strain gsy2, hits give low values 1.02 | S. cerevisiae deletion strains, locus YLR262C, strain YPT6 (second series), hits give low values 1.01 | S. cerevisiae deletion strains, locus YLR262C, strain YPT6, hits give low values 1.03 | S. cerevisiae deletion strains, locus YLR268W, strain sec22, hits give low values 0.98 | S. cerevisiae deletion strains, locus YLR320W, strain mms22, hits give low values 1.01 | S. cerevisiae deletion strains, locus YLR330W, strain CHS5, hits give low values 1.01 | S. cerevisiae deletion strains, locus YLR342W, strain FKS1 (second series), hits give low values 1.11 | S. cerevisiae deletion strains, locus YLR342W, strain FKS1, hits give low values 1.01 | S. cerevisiae deletion strains, locus YLR357W, strain rsc2, hits give low values 1.1 | S. cerevisiae deletion strains, locus YLR370C, strain arc18, hits give low values 1.01 | S. cerevisiae deletion strains, locus YLR371W, strain rom2, hits give low values 1.02 | S. cerevisiae deletion strains, locus YLR384C, strain iki3, hits give low values 1.02 | S. cerevisiae deletion strains, locus YLR418C, strain cdc73, hits give low values 0.943 | S. cerevisiae deletion strains, locus YML016C, strain PPZ1, hits give low values 1.01 | S. cerevisiae deletion strains, locus YML032C, strain rad52, hits give low values 1.05 | S. cerevisiae deletion strains, locus YML120C, strain ndi1, hits give low values 1.01 | S. cerevisiae deletion strains, locus YML124C, strain tub3, hits give low values 1.01 | S. cerevisiae deletion strains, locus YMR058W, strain fet3, hits give low values 1.01 | S. cerevisiae deletion strains, locus YMR078C, strain ctf18, hits give low values 1.02 | S. cerevisiae deletion strains, locus YMR125W, strain sto1, hits give low values 1.04 | S. cerevisiae deletion strains, locus YMR129W, hits give low values 0.973 | S. cerevisiae deletion strains, locus YMR205C, strain PFK2, hits give low values 1.02 | S. cerevisiae deletion strains, locus YMR223W, strain ubp8, hits give low values 1.04 | S. cerevisiae deletion strains, locus YMR231W, strain pep5, hits give low values 1.01 | S. cerevisiae deletion strains, locus YMR263W, strain SAP30, hits give low values 1.01 | S. cerevisiae deletion strains, locus YMR307W, strain GAS1, hits give low values 1.02 and 0.997 | S. cerevisiae deletion strains, locus YNL067W, strain RPL9B, hits give low values 1.01 | S. cerevisiae deletion strains, locus YNL071W, strain lat1, hits give low values 1.01 | S. cerevisiae deletion strains, locus YNL128W, strain TEP1, hits give low values 0.988 | S. cerevisiae deletion strains, locus YNL153C, strain GIM3, hits give low values 1.01 and 1.03 | S. cerevisiae deletion strains, locus YNL175C, strain NOP13, hits give low values 1 | S. cerevisiae deletion strains, locus YNL197C, strain WHI3, hits give low values 0.996 | S. cerevisiae deletion strains, locus YNL209W, strain ssb2, hits give low values 1 | S. cerevisiae deletion strains, locus YNL224C, strain SQS1, hits give low values 1 | S. cerevisiae deletion strains, locus YNL233W, strain BNI4, hits give low values 1.02 | S. cerevisiae deletion strains, locus YNL248C, strain rpa49, hits give low values 1.01 | S. cerevisiae deletion strains, locus YNL250W, strain rad50, hits give low values 1 | S. cerevisiae deletion strains, locus YNL271C, strain bni1, hits give low values 1.02 | S. cerevisiae deletion strains, locus YNL298W, strain CLA4, hits give low values 1.01 | S. cerevisiae deletion strains, locus YNL307C, strain MCK1, hits give low values 1.05 | S. cerevisiae deletion strains, locus YNL322C, strain KRE1 (second series), hits give low values 1 | S. cerevisiae deletion strains, locus YNL322C, strain KRE1, hits give low values 1.01 and 1.02 | S. cerevisiae deletion strains, locus YNR049C, strain mso1, hits give low values 1.01 | S. cerevisiae deletion strains, locus YNR052C, strain pop2, hits give low values 1.01 | S. cerevisiae deletion strains, locus YOL006C, strain TOP1, hits give low values 1.04 | S. cerevisiae deletion strains, locus YOL012C, strain htz1 0.927 | S. cerevisiae deletion strains, locus YOL147C, strain pex11, hits give low values 1.01 | S. cerevisiae deletion strains, locus YOR001W, strain rrp6, hits give low values 0.99 | S. cerevisiae deletion strains, locus YOR061W, strain CKA2, hits give low values 1.01 | S. cerevisiae deletion strains, locus YOR069W, strain VPS5, hits give low values 1.02 | S. cerevisiae deletion strains, locus YOR070C, strain gyp1, hits give low values 1 | S. cerevisiae deletion strains, locus YOR080W, strain dia2, hits give low values 1 | S. cerevisiae deletion strains, locus YOR083W, strain WHI5 (second series), hits give low values 1.02 | S. cerevisiae deletion strains, locus YOR083W, strain WHI5, hits give low values 0.971 | S. cerevisiae deletion strains, locus YOR106W, strain vam3, hits give low values 0.991 | S. cerevisiae deletion strains, locus YOR136W, strain idh2, hits give low values 1.01 | S. cerevisiae deletion strains, locus YOR144C, strain elg1, hits give low values 1 | S. cerevisiae deletion strains, locus YOR184W, strain ser1, hits give low values 1.06 | S. cerevisiae deletion strains, locus YOR265W, strain rbl2, hits give low values 1.01 | S. cerevisiae deletion strains, locus YOR270C, strain vph1, hits give low values 1.01 | S. cerevisiae deletion strains, locus YOR290C, strain snf2, hits give low values 0.993 | S. cerevisiae deletion strains, locus YOR316C, strain cot1, hits give low values 1.02 | S. cerevisiae deletion strains, locus YPL051W, strain arl3, hits give low values 0.989 | S. cerevisiae deletion strains, locus YPL055C, strain LGE1, hits give low values 0.952 and 1.01 | S. cerevisiae deletion strains, locus YPL078C, strain atp4, hits give low values 0.983 | S. cerevisiae deletion strains, locus YPL106C, strain sse1, hits give low values 1.02 | S. cerevisiae deletion strains, locus YPL240C, strain hsp82, hits give low values 0.991 | S. cerevisiae deletion strains, locus YPL241C, strain CIN2, hits give low values 1.02 and 1 | S. cerevisiae deletion strains, locus YPR119W, strain clb2, hits give low values 1 | S. cerevisiae deletion strains, locus YPR141C, strain kar3, hits give low values 1.01 | S. cerevisiae deletion strains, locus YPR163C, strain tif3, hits give low values 1.01 | S. cerevisiae deletion strains, locus YPR167C, strain met16, hits give low values 1.01 | S. cerevisiae deletion strains, strain wtn01, hits give low values 0.982 | S. cerevisiae strains, strain wild type, hits give low values 1.03
